Results published in PubChem BioAssay (NCATS).

These compounds were tested against Nicotinamide N-methyltransferase (Homo sapiens) (UniProt P40261) (assay: Confirmatory Screen for Target Class Profiling of Small Molecule Inhibitors of Methyltransferases (AID 1745852)). Conditions: MTase-Glo luminescence, SAH detection, recombinant enzyme; measured here: NNMT max response; stronger effect = lower value.
Sequence of Nicotinamide N-methyltransferase (Homo sapiens) (P40261 whole entry, looked up): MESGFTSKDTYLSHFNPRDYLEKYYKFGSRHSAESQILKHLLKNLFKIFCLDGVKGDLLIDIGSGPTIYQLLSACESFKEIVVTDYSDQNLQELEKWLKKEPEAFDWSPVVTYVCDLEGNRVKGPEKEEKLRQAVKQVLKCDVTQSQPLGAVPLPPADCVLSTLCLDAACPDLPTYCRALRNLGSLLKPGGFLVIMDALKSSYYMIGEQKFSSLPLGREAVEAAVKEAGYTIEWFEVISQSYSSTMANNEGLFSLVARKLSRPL

First: O=S1(=O)CCN(Cc2cc(NCC3CCOCC3)c3[nH]c(-c4ccccc4)cc3c2)CC1
Second: CCn1c2ccccc2c2cc(Nc3ccnc(NCCCN4CCOCC4)n3)ccc21
The activity of the first is higher: -6.86% for the first, -66.6% for the second.

Going from `O=C(c1ccccc1)c1c(O)cc(O)cc1O[C@@H]1O[C@H](CO)[C@@H](O)[C@H](O)[C@H]1O` to `COc1c(CCC(=O)O)cccc1O[C@@H]1O[C@H](CO)[C@@H](O)[C@H](O)[C@H]1O`, the activity rises from -5.29% to 0.561%.

Going from `CC(C)C[C@H](CO)Nc1nc(S[C@@H](C)c2ccccc2)nc2nc(N)sc12` to `COc1ccc(CCN(C)CCCOc2nsc(-c3ccccc3)n2)cc1OC`, the activity rises from -40.8% to -34.1%.

Compared with `O=C(c1ccc(Cl)cc1)N1CCN(c2ccnc3cc(Cl)ccc23)CC1`, `COc1ccc(NC(=O)c2ccc(-c3ccc(C(=N)N)cc3C)cc2)cc1N1CCN(C)CC1` is higher in activity: -41.3% for the first, -3.54% for the second.

First: Cc1c[nH]c2ncnc(N3CCC(CN)(C(=O)Nc4cccc(OC(=O)N(C)C)c4)CC3)c12
Second: Cc1cc(NC(=O)c2cccc(NC(=O)/C=C/CN(C)C)c2)ccc1Nc1nccc(-c2cccnc2)n1
The activity of the first is lower: -59.8% for the first, -3.09% for the second.

Compared with `C=CC(=O)Nc1cccc(Nc2nc(Nc3ccc(OCCOC)cc3)ncc2F)c1`, `CN1CCN(Cc2ccc(NC(=O)Cc3ccc(Oc4cc(NC(=O)C5CC5)ncn4)cc3)cc2C(F)(F)F)CC1` is higher in activity: -65.2% for the first, -29.5% for the second.

Compared with `Cc1c(OCc2cccc(-c3ccc(C(=O)O)cc3)c2)cc2c(c1C)C(=O)C(C1CCCC1)C2` (stereo not drawn), `COc1cccc(-c2cn(-c3ccc(CCN4CCC(O)CC4)cc3)c3ncnc(N)c23)c1` is lower in activity: -40.4% for the first, -80.6% for the second.

Compared with `C[C@]12CC[C@@H]3c4ccc(O)c(O)c4CC[C@H]3[C@@H]1CCC2=O`, `COC(=O)CC1OC(C)C2=C(O)c3c(O)cccc3C(=O)C23OC13` (stereo not drawn) is higher in activity: -14.2% for the first, -0.835% for the second.

Going from `CCOC(=O)N1CCC(CN(Cc2ccc(Cl)cc2)Cc2ccc([N+](=O)[O-])s2)C1` (stereo not drawn) to `CC[C@H]1CN(c2nc(N)c(C(N)=O)nc2Cl)CCN1C1CCN(Cc2ccc(Cl)cc2)CC1`, the activity falls from -5.08% to -61.1%.

Compared with `C=C1C(OC2OC(CO)C(O)C(O)C2O)CC2C(C)(C)C(O)CCC2(C)C1CC/C(C)=C\COC(=O)CC(=O)O` (stereo not drawn), `CC1(C)CC[C@]2(C(=O)O[C@@H]3O[C@H](CO)[C@@H](O)[C@H](O)[C@H]3O)CC[C@]3(C)C(=CCC4[C@@]5(C)CC[C@H](O[C@@H]6O[C@H](C(=O)O)[C@H](O)[C@H](O)[C@H]6O)C(C)(C)C5CC[C@]43C)[C@@H]2C1` (stereo partly drawn) is lower in activity: 0% for the first, -9.04% for the second.

Going from `Fc1ccc2c(CCNCc3cccc(OCC(F)(F)C(F)F)c3)c[nH]c2c1` to `CC(C)(C[C@@](O)(Cc1cc2ccncc2[nH]1)C(F)(F)F)c1cc(F)ccc1O`, the activity rises from -8.62% to -1.53%.

Compared with `Cc1[nH]c(/C=C2\C(=O)Nc3ccc(S(=O)(=O)N(C)c4cccc(Cl)c4)cc32)c(C)c1C(=O)N1CCN(C)CC1`, `CN(C)CC1CCn2c(c(C3=C(c4cn(C)c5ccccc45)C(=O)NC3=O)c3ccccc32)C1` (stereo not drawn) is higher in activity: -49.1% for the first, -44.5% for the second.

First: COc1cc2c(Nc3cc(F)c(Cl)c(Cl)c3)ncnc2cc1OCC1CCCN(C)CCC1
Second: Nc1nc(NC2CC2)cc(-c2cccc(Cl)c2Cl)n1
The activity of the first is higher: -13.9% for the first, -52.3% for the second.

Going from `COc1ccc(CCc2nc3c(C)c(-c4c(C)noc4C)c(C)cc3n2CCN2CCOCC2)cc1` to `Cc1nnc(C[C@@H]2C=C(c3ccc(Cl)cc3)c3ccccc3-n3c(C)nnc32)o1`, the activity rises from -28% to -21%.

Going from `CC(=O)OC/C(=C/C(=O)O)CC[C@@H]1C(C=O)=CC[C@@H]2C(C)(C)CCC[C@@]12C` to `CCCc1cc2c(N3CCN(C4=NCC(C)(C)S4)CC3)ncnc2s1`, the activity falls from -14% to -77.1%.

First: Nc1ncnc2c1c(-c1ccc(Oc3ccccc3)cc1)nn2[C@@H]1CCCNC1
Second: Cc1nc(C#Cc2ccnc(Cl)c2)c(C)n1-c1ccc(F)cc1
The activity of the first is lower: -54% for the first, -47.6% for the second.

First: CCNC(=O)C#Cc1ccc2c(C(=Nc3ccc(CN(C)C)cc3)c3ccccc3)c(O)[nH]c2c1
Second: O=C(Nc1ccc(C(F)(F)F)cn1)N1CCN(c2ncccc2C(F)(F)F)CC1
The activity of the first is lower: -31% for the first, -0.919% for the second.

These compounds were tested against Phenylethanolamine N-methyltransferase (Homo sapiens) (UniProt P11086) in the same assay as above. Conditions: MTase-Glo luminescence, SAH detection, recombinant enzyme; measured here: PNMT max response; stronger effect = lower value.
Sequence of Phenylethanolamine N-methyltransferase (Homo sapiens) (P11086 whole entry, looked up): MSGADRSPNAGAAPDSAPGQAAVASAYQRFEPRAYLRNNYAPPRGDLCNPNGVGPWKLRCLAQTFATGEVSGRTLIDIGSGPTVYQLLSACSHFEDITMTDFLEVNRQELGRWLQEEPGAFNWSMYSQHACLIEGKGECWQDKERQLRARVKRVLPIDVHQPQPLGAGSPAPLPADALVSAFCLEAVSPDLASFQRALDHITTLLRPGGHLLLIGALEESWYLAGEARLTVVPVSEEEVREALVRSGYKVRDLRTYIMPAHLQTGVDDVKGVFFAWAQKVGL

First: O=S1(=O)CCN(Cc2cc(NCC3CCOCC3)c3[nH]c(-c4ccccc4)cc3c2)CC1
Second: CCn1c2ccccc2c2cc(Nc3ccnc(NCCCN4CCOCC4)n3)ccc21
The activity of the first is higher: -4.93% for the first, -29.8% for the second.

First: O=C(c1ccccc1)c1c(O)cc(O)cc1O[C@@H]1O[C@H](CO)[C@@H](O)[C@H](O)[C@H]1O
Second: COc1c(CCC(=O)O)cccc1O[C@@H]1O[C@H](CO)[C@@H](O)[C@H](O)[C@H]1O
The activity of the first is higher: -6.01% for the first, -9.51% for the second.

First: CC(C)C[C@H](CO)Nc1nc(S[C@@H](C)c2ccccc2)nc2nc(N)sc12
Second: COc1ccc(CCN(C)CCCOc2nsc(-c3ccccc3)n2)cc1OC
The activity of the first is higher: -2.5% for the first, -10.5% for the second.

Compared with `O=C(c1ccc(Cl)cc1)N1CCN(c2ccnc3cc(Cl)ccc23)CC1`, `COc1ccc(NC(=O)c2ccc(-c3ccc(C(=N)N)cc3C)cc2)cc1N1CCN(C)CC1` is higher in activity: -10.9% for the first, -6.51% for the second.

Compared with `Cc1c[nH]c2ncnc(N3CCC(CN)(C(=O)Nc4cccc(OC(=O)N(C)C)c4)CC3)c12`, `Cc1cc(NC(=O)c2cccc(NC(=O)/C=C/CN(C)C)c2)ccc1Nc1nccc(-c2cccnc2)n1` is higher in activity: -19.2% for the first, -2.64% for the second.

Going from `C=CC(=O)Nc1cccc(Nc2nc(Nc3ccc(OCCOC)cc3)ncc2F)c1` to `CN1CCN(Cc2ccc(NC(=O)Cc3ccc(Oc4cc(NC(=O)C5CC5)ncn4)cc3)cc2C(F)(F)F)CC1`, the activity rises from -40.1% to -13.7%.

Compared with `Cc1c(OCc2cccc(-c3ccc(C(=O)O)cc3)c2)cc2c(c1C)C(=O)C(C1CCCC1)C2` (stereo not drawn), `COc1cccc(-c2cn(-c3ccc(CCN4CCC(O)CC4)cc3)c3ncnc(N)c23)c1` is lower in activity: -6.25% for the first, -84.3% for the second.

Going from `C[C@]12CC[C@@H]3c4ccc(O)c(O)c4CC[C@H]3[C@@H]1CCC2=O` to `COC(=O)CC1OC(C)C2=C(O)c3c(O)cccc3C(=O)C23OC13` (stereo not drawn), the activity rises from -20.6% to -0.505%.

Going from `CCOC(=O)N1CCC(CN(Cc2ccc(Cl)cc2)Cc2ccc([N+](=O)[O-])s2)C1` (stereo not drawn) to `CC[C@H]1CN(c2nc(N)c(C(N)=O)nc2Cl)CCN1C1CCN(Cc2ccc(Cl)cc2)CC1`, the activity falls from -5.01% to -5.17%.

Going from `C=C1C(OC2OC(CO)C(O)C(O)C2O)CC2C(C)(C)C(O)CCC2(C)C1CC/C(C)=C\COC(=O)CC(=O)O` (stereo not drawn) to `CC1(C)CC[C@]2(C(=O)O[C@@H]3O[C@H](CO)[C@@H](O)[C@H](O)[C@H]3O)CC[C@]3(C)C(=CCC4[C@@]5(C)CC[C@H](O[C@@H]6O[C@H](C(=O)O)[C@H](O)[C@H](O)[C@H]6O)C(C)(C)C5CC[C@]43C)[C@@H]2C1` (stereo partly drawn), the activity falls from 2.99% to -2.05%.

Going from `Fc1ccc2c(CCNCc3cccc(OCC(F)(F)C(F)F)c3)c[nH]c2c1` to `CC(C)(C[C@@](O)(Cc1cc2ccncc2[nH]1)C(F)(F)F)c1cc(F)ccc1O`, the activity rises from -13.2% to -1.87%.

First: Cc1[nH]c(/C=C2\C(=O)Nc3ccc(S(=O)(=O)N(C)c4cccc(Cl)c4)cc32)c(C)c1C(=O)N1CCN(C)CC1
Second: CN(C)CC1CCn2c(c(C3=C(c4cn(C)c5ccccc45)C(=O)NC3=O)c3ccccc32)C1 (stereo not drawn)
The activity of the first is higher: -9.35% for the first, -10.7% for the second.

Compared with `COc1cc2c(Nc3cc(F)c(Cl)c(Cl)c3)ncnc2cc1OCC1CCCN(C)CCC1`, `Nc1nc(NC2CC2)cc(-c2cccc(Cl)c2Cl)n1` is higher in activity: -10.4% for the first, -7.75% for the second.

Going from `COc1ccc(CCc2nc3c(C)c(-c4c(C)noc4C)c(C)cc3n2CCN2CCOCC2)cc1` to `Cc1nnc(C[C@@H]2C=C(c3ccc(Cl)cc3)c3ccccc3-n3c(C)nnc32)o1`, the activity rises from 1.27% to 3.69%.

Going from `CC(=O)OC/C(=C/C(=O)O)CC[C@@H]1C(C=O)=CC[C@@H]2C(C)(C)CCC[C@@]12C` to `CCCc1cc2c(N3CCN(C4=NCC(C)(C)S4)CC3)ncnc2s1`, the activity rises from -7.72% to -5.27%.

Going from `Nc1ncnc2c1c(-c1ccc(Oc3ccccc3)cc1)nn2[C@@H]1CCCNC1` to `Cc1nc(C#Cc2ccnc(Cl)c2)c(C)n1-c1ccc(F)cc1`, the activity falls from -19% to -47.9%.

Going from `CCNC(=O)C#Cc1ccc2c(C(=Nc3ccc(CN(C)C)cc3)c3ccccc3)c(O)[nH]c2c1` to `O=C(Nc1ccc(C(F)(F)F)cn1)N1CCN(c2ncccc2C(F)(F)F)CC1`, the activity falls from -19.5% to -60.8%.
